# Reference: the supplement of paper PMC6555819
# System: THRa:RXRa (NR concentration 90 nM, RXRa partner concentration 90 nM)
# Test: PBM binding z-score (relative to random genomic background probes); higher = stronger binding; sequences stand for … in GC…GCGATTGACAGCGTAGAATGAAGG
# How it was run: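 Ligand-free nuclear receptor dimers were applied to custom Agilent 4×180K protein-binding microarrays whose double-stranded probes carried direct-repeat seeds, single-nucleotide variants, half-site ablations and random human genomic background sequences in 34-nt variable regions. Incubation lasted 1 h. Binding z-scores were computed against the random background probes from regression-normalized fluorescence.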
row,Sequence,PBM binding z-score
1,TCTAGTTGGTAAAAGGTCACACACTCGAAATGCG,4.08
2,GATACAGGGTCAGCTAGAGGCCGGAGTATGGAAA,2.7
3,GGAACGAGGGCAAAGTTAATAGCATCTGTCGACG,1.27
4,CCTACTGGGCCATTCAGAGTTCATTGATCATATG,1.12
5,ACTACAGGGTCATCGTAGGCCAGAGTACGCACAG,4.64
6,CGAACTAGGTCAATGACAGGACAGTGAATAGTAA,2.62
7,ATATGTAGGTTACATCCGGGTCATTCAAGCTATG,3.88
8,CAAACTAGGTCACGGAGGTCAAAGTCCGTGCGTA,4.74
9,GGAACCAGGGCATTCGAGTTGATAGCATGGCGAT,2.66
10,TCTACTTGGTCAAAGGTCACACACTCGAAATGCG,4.24
11,AGAACGAGGGCACGCTGAGTTGATAGTAGAGTAG,1.9
12,CCTTACGGGTCACTGACAGGTTATATCATTTGGA,2.96
13,ATATCTAGGTAAAGATAGTTCAGTGAATGCAAAT,0.642
14,AGAACGAGGGCACGCCGAGTTGATAGCAGAGTAG,1.96
15,TCATATAGGTAAAAGGTGAAAGGCGGTGTGGTAA,1.56
16,AGTATGAGGTTATTAAGATCAGGGAATTGCGGTC,2.27
17,ATATGTATGTTACATCCGGGTCATTCAGGCTATG,3.04
18,CCTAGCAGGCAAATCTGGGTCACTCAAGGCTTGA,2.89
19,CCTACTGAGCCACGAAAGGTCATTGATTCAGTGA,3.41
20,CGTCCAAGGTCATAGGTCAGTGAAGAGATGACGG,4.31

row,Sequence,PBM binding z-score
1,GGAACGAGGGCATTCGAGTTGATAGCCTGGCGAT,3.25
2,CCTAGTTGGTCAGTAGGTCACACACCGGATATGA,2.1
3,TAGCCTCGGTCATGCGGGCCAGTATAGTGTCGGC,-0.135
4,ATATGTAGGTTAGCTGGGGTTATTCAGACTAGGC,4.32
5,CATACAGGGTCAGCTATGCCAGAGTAGGGACGGC,2.75
6,TCATATAGGTAAATGCTAGGTGAAAATCCGATCT,1.24
7,ATCTCTGGGTAAAGATAGTTCAGTGAATGCAAAT,0.544
8,CGATCTAGGTCAGAACAGGACAGTGAAGGATGAT,3.36
9,AGAATAAGGTTACCAAAGATCAGGGAAACGCTTG,2.69
10,TGAATGAGGTTATAAGATCCGGGAACGTTGCAAA,1.7
11,ATCTCTAGGAAACCAAGTTCAGTGAATGCCGAAC,0.46
12,TCTTATAGATCAAGCAGGTTAAGAAAGCCTGAGT,0.558
13,TCTAGCAGGCCAGAGGGTCTCTCAAGAGGTACGG,-1.48
14,GCTGCAAGGTCAGGTTGGTCAGCTAACGGGTACG,3.26
15,CAGCTTAGGTCAGGGCCAGTATAGGAGGAACGTT,3
16,GCATGTAGATCAAGGTTAAGAAAGACTAAGCTAA,1.26
17,ATCTCTAGGTAACCAAGTGCAGTGAATGCCGAAC,0.515
18,CCTACTGGTCCAAAAAGGTCATTGATGCCGATAA,3.35
19,CCTATTAGTCGACCATAAGGGCAACCGAAGCTCG,1.33
20,CCGACTGGGGCATAAGGTTATCATAAGCCAGCCC,1.78
